Laboratory results from PMC12864922, “TDP-43 directly inhibits mRNA accumulation in neurites through modulation of mRNA stability”.
Over roughly 9,900 sequences, “r (bound/input frequency ratio)” has its median near 0.7; the highest 2% begin near 6.5. What follows is part of a selection rich in the highest values, with near analogues and random picks from the rest.

B1: ENSMUSG00000022095.41|Fam160b2|101:105 (ssRNA)
RNA: GGGAGUUCUACAGUCCGACGAUCGCUUCGAUAUCCGCAUGCUAUGAGGUUUCAAGGAGGUGCUGGCUCCUAAGGCAGUGGUAUUCUUGGAGCCUUUUAGAGGAGCUAGAGGAUGGCCAGUGAGCGCCUAGAUGCUGCCCUGCAACACAUGCGUGACUAUCUCUGCUAUAUUGUGACCAGGGCCACAACAUGAGACAACUCCAGGGGCCAGGGAGAUGAACUGCUGUCUUUGAGGCUGGCUAAAAAAACAAUCCAGUCCAGAGAGAUGGGGAGGGGGGGAGCAAGAACCCUGUCUGUUACAUUACUCUUGCGGUCGCACUAGUGUGGAAUUCUCGGGUGUCAAGG
B2: ENSMUSG00000031028.396|Tub|202:206 (ssRNA)
RNA: GGGAGUUCUACAGUCCGACGAUCGCUUCGAUAUCCGCAUGCUAUUGACCACUGGCGCUGUGAACACAGGCUAAUGGACUUCAGAUACCAGGGCCCCGGGAUCACCUGGGUUAGCCUCUCCCACAGGAAGAUCCCUUACCCCUCAUCCCCUCUUCUUUUUGGUCCUUGGCUGGGUAGCAAAUUGGUGAGAAGAGCAGCCUAGUCUGUAAGAGUGCAGGGCAGCUGGAACCUUAGGCAGCUCCUCUCAUACCUACCGGCUCCACACCCUAACACUCUCCACCCUCUGCUCCAAACCAGUUCUUCUCUCUUGCGGUCGCACUAGUGUGGAAUUCUCGGGUGUCAAGG
B3: ENSMUSG00000028439.136|Fam219a (ssRNA)
RNA: GGGAGUUCUACAGUCCGACGAUCGCUUCGAUAUCCGCAUGCUAAACCAGUGCAUCUGUCUCUCUGCCUCAUCCCCACACCGCCCUGCCACCCCCAGUCUUCUGUCUAUUGGUUCCAGGCUGGAAGCAAGAGAUAAGGCUGGCCUCCUGUGCCCCAUUGCCAUUUCACCCUAGCUCAAAGUCCAGGAGCCAGGCUUCCAGAAAGGCUCUUCAAGAGCAAGCUUAAGGAAAUACAGUGAGCCAAGUGGCUGUAUGAUAUGGUAUGGUAUGGUAUGGUAUGGUAUGGUAUGGUAUGCACAUGUGUGCUCUUGCGGUCGCACUAGUGUGGAAUUCUCGGGUGUCAAGG
B4: ENSMUSG00000028439.148|Fam219a|134:138;144:178;183:190;193:202;205:214;216:220;222:238;240:257 (ssRNA)
RNA: GGGAGUUCUACAGUCCGACGAUCGCUUCGAUAUCCGCAUGCUAAGGCUGGAAGCAAGAGAUAAGGCUGGCCUCCUGUGCCCCAUUGCCAUUUCACCCUAGCUCAAAGUCCAGGAGCCAGGCUUCCAGAAAGGCUCUUCAAGAGCAAGCUUAAGGAAAUACAGUGAGCCAAGUGGCUCAUACAUAUGCAUACCAUACCAUACCAUACCAUACCAUACCAUACCACAACACACACCAACACACACACCCACACACACACCCACACCCACACACAUACACACACCCACACACACACACACACAUGUCUCUUGCGGUCGCACUAGUGUGGAAUUCUCGGGUGUCAAGG
B5: ENSMUSG00000028439.152|Fam219a (ssRNA)
RNA: GGGAGUUCUACAGUCCGACGAUCGCUUCGAUAUCCGCAUGCUAGGCCUCCUGUGCCCCAUUGCCAUUUCACCCUAGCUCAAAGUCCAGGAGCCAGGCUUCCAGAAAGGCUCUUCAAGAGCAAGCUUAAGGAAAUACAGUGAGCCAAGUGGCUGUAUGAUAUGGUAUGGUAUGGUAUGGUAUGGUAUGGUAUGGUAUGCACAUGUGUGUGCAUGUGUGUGUGCCUGUGUGUGUGCGUGUGCGUGUGUGUAUGUGUGUGCGUGUGUGUGUGUGUGUGUUGUACCCGAGUGUGUGUUGAGCCUAUCCUCUUGCGGUCGCACUAGUGUGGAAUUCUCGGGUGUCAAGG
B6: ENSMUSG00000028439.149|Fam219a (ssRNA)
RNA: GGGAGUUCUACAGUCCGACGAUCGCUUCGAUAUCCGCAUGCUAGAAGCAAGAGAUAAGGCUGGCCUCCUGUGCCCCAUUGCCAUUUCACCCUAGCUCAAAGUCCAGGAGCCAGGCUUCCAGAAAGGCUCUUCAAGAGCAAGCUUAAGGAAAUACAGUGAGCCAAGUGGCUGUAUGAUAUGGUAUGGUAUGGUAUGGUAUGGUAUGGUAUGGUAUGCACAUGUGUGUGCAUGUGUGUGUGCCUGUGUGUGUGCGUGUGCGUGUGUGUAUGUGUGUGCGUGUGUGUGUGUGUGUGUUGUACCCGACUCUUGCGGUCGCACUAGUGUGGAAUUCUCGGGUGUCAAGG
B7: ENSMUSG00000028439.151|Fam219a (ssRNA)
RNA: GGGAGUUCUACAGUCCGACGAUCGCUUCGAUAUCCGCAUGCUAAAGGCUGGCCUCCUGUGCCCCAUUGCCAUUUCACCCUAGCUCAAAGUCCAGGAGCCAGGCUUCCAGAAAGGCUCUUCAAGAGCAAGCUUAAGGAAAUACAGUGAGCCAAGUGGCUGUAUGAUAUGGUAUGGUAUGGUAUGGUAUGGUAUGGUAUGGUAUGCACAUGUGUGUGCAUGUGUGUGUGCCUGUGUGUGUGCGUGUGCGUGUGUGUAUGUGUGUGCGUGUGUGUGUGUGUGUGUUGUACCCGAGUGUGUGUUGAGCUCUUGCGGUCGCACUAGUGUGGAAUUCUCGGGUGUCAAGG
B8: ENSMUSG00000028439.150|Fam219a (ssRNA)
RNA: GGGAGUUCUACAGUCCGACGAUCGCUUCGAUAUCCGCAUGCUAAGAGAUAAGGCUGGCCUCCUGUGCCCCAUUGCCAUUUCACCCUAGCUCAAAGUCCAGGAGCCAGGCUUCCAGAAAGGCUCUUCAAGAGCAAGCUUAAGGAAAUACAGUGAGCCAAGUGGCUGUAUGAUAUGGUAUGGUAUGGUAUGGUAUGGUAUGGUAUGGUAUGCACAUGUGUGUGCAUGUGUGUGUGCCUGUGUGUGUGCGUGUGCGUGUGUGUAUGUGUGUGCGUGUGUGUGUGUGUGUGUUGUACCCGAGUGUGUCUCUUGCGGUCGCACUAGUGUGGAAUUCUCGGGUGUCAAGG
B9: ENSMUSG00000061578.707|Ksr2|13:17 (ssRNA)
RNA: GGGAGUUCUACAGUCCGACGAUCGCUUCGAUAUCCGCAUGCUACCUGUAGUCUCUACACACAUCUUCUUCUAAGACCACUAAUAACACCGCCUUUCUCCUUGAUCCGGGCCUCAGACCUCUUCAGAGAUUCUUUCUCUGAAUGUACGUGGGGGACUCCAACAGAUGUUGGGAGAAGACUCAAUAUGAGCAUACGGGGUCAUUGUUCAAUCCUGUAUCAAGACCUUGGAGUUGUCUAAGGCUGUGGGUUUUAAAUACCUGCUGCAGGCCUCCCAUCUCUGGCUCUUUGUUUCCACUCUGGCCCACUCUUGCGGUCGCACUAGUGUGGAAUUCUCGGGUGUCAAGG
B10: ENSMUSG00000061578.929|Ksr2|22:26 (ssRNA)
RNA: GGGAGUUCUACAGUCCGACGAUCGCUUCGAUAUCCGCAUGCUACAAGGGUGUUUAGAGUAGGCACACACGAAGUAUCAAUAAGGUUAUUGAGAUGAGGAUUUAGAAAGAUCCAUGUAUAAAAGGUCUAGAAGGAUGAAGAUCUAAAACAAGAAGACUGCAUGUUAACGCUCCUGCCACUGUUGCCCCUUCCUUUACCCUUGGCAGACAUUGCUAAUCAAUCUCAGCACAGUUUCCAACCACAGUCAUAGAACAUUUGCCACAAAGGCCCUGGAUGUGACUAUAUGUGCUGAGAAGGGAAGGUACUCUUGCGGUCGCACUAGUGUGGAAUUCUCGGGUGUCAAGG
B11: ENSMUSG00000028439.103|Fam219a (ssRNA)
RNA: GGGAGUUCUACAGUCCGACGAUCGCUUCGAUAUCCGCAUGCUAAUACCUAUUUGUGUUUUCCCCUCAUCUCCAGAUGGGAAGCCUGGCAGCGCUGUCCAAAGGGAUACUGUCUCUCCAUUAGAUAACUCCUUCCACUGUCUCCCUCCCCCGCUUUCUUACUUUCUGAGGGUUGGGAAGGUAAGAUGGGCCUUAGAGAGAAGCCAGGUUUGGGGAUGGUAUGACCUGUUCUCACCGGUCUCUAACCAGUGCAUCUGUCUCUCUGCCUCAUCCCCACACCGCCCUGCCACCCCCAGUCUUCUGUCCUCUUGCGGUCGCACUAGUGUGGAAUUCUCGGGUGUCAAGG
B12: ENSMUSG00000028439.89|Fam219a|94:98 (ssRNA)
RNA: GGGAGUUCUACAGUCCGACGAUCGCUUCGAUAUCCGCAUGCUAGGGUUUUGAGAAGAAAAGGAUCCAAGCAAUGGGGGCAGUUCUCACACCUCAGAGCCCCUCUCCCCAAACCCUGUGCCAGCCCAUAUACCUAUUACACAUUUCCCCUCAUCUCCAGAUGGGAAGCCUGGCAGCGCUGUCCAAAGGGAUACUGUCUCUCCAUUAGAUAACUCCUUCCACUGUCUCCCUCCCCCGCUUUCUUACUUUCUGAGGGUUGGGAAGGUAAGAUGGGCCUUAGAGAGAAGCCAGGUUUGGGGAUGGUACUCUUGCGGUCGCACUAGUGUGGAAUUCUCGGGUGUCAAGG
B13: ENSMUSG00000029636.86|Wasf3 (ssRNA)
RNA: GGGAGUUCUACAGUCCGACGAUCGCUUCGAUAUCCGCAUGCUAUUCCUGUUUCUUCCCUUUGCAAAUUGAAUUCCAGGUAGAUAUGGUUGUAGAGGGGAAAGUUUAACAAAUCAGAAUGAAAUGUUUGUCUGUUUGCACACUGGGCCUGGUGGCCUCCAAGGAAAUGUGUACGAUCGUUUGCUUUCUCUAUCUUGGCGCUUGCAACCGAGAGCGGCCAUUUUUAUGAGGGGAGCCCUGUGGGUACUCAUGUGGAAAGUGCCCACUGACUUUGGCAGAUGGAGUUCACUUUCAUGGCUAGCCCUCUCUUGCGGUCGCACUAGUGUGGAAUUCUCGGGUGUCAAGG

biological target: TDP-43 (Homo sapiens, UniProt Q13148 1-414); assay: RNA Bind-n-Seq with designed 260-mer pool; 25 mM Tris-HCl, 150 mM KCl, 3 mM MgCl2, BSA (printed 500 mg/mL), 20 units/mL SUPERase IN; pH not stated; 500 nM RNA pool, 1 h, 4 C; TDP-43 5, 50, 500 nM; high values mean tight binding; conditions: protein: recombinant; tags: SBP (GST cleaved off with PreScission; pGEX-GST-SBP)
How it was run: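 Streptavidin beads captured recombinant SBP-tagged TDP-43 at 5, 50 or 500 nM, and the beads were incubated for 1 h at 4 °C with 500 nM of an in vitro-transcribed pool of 260-nt 3′ UTR oligos in 25 mM Tris-HCl, 150 mM KCl, 3 mM MgCl2, BSA and SUPERase IN. After washing, bound RNA was eluted with biotin, reverse transcribed, PCR-amplified and sequenced. Binding is reported as R, the mapped-read-normalized abundance of each oligo in the bound sample divided by its abundance in the input. Two independent protein batches served as duplicates.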

TDP-43, sequence (Q13148 whole entry): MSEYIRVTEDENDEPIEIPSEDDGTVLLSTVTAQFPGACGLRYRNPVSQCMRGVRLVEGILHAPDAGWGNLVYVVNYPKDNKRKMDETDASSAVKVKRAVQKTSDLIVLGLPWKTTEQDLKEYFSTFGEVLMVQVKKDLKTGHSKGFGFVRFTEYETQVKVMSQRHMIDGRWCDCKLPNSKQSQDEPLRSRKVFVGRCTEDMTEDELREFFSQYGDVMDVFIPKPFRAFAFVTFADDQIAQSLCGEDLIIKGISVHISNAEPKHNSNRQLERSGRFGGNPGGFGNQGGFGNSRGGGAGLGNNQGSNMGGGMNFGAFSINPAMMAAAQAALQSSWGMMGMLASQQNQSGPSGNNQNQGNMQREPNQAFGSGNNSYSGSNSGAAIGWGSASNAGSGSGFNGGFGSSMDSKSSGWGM

Binder | binding signal
B1 | 1 R (bound/input frequency ratio)
B2 | 1.04 R (bound/input frequency ratio)
B3 | 1.84 R (bound/input frequency ratio)
B4 | 4.64 R (bound/input frequency ratio)
B5 | 7.8 R (bound/input frequency ratio)
B6 | 6.67 R (bound/input frequency ratio)
B7 | 6.07 R (bound/input frequency ratio)
B8 | 7.17 R (bound/input frequency ratio)
B9 | 0.284 R (bound/input frequency ratio)
B10 | 1.18 R (bound/input frequency ratio)
B11 | 0.421 R (bound/input frequency ratio)
B12 | 0.538 R (bound/input frequency ratio)
B13 | 3.02 R (bound/input frequency ratio)
